Data reported in PubChem BioAssay AID1789 (The Scripps Research Institute Molecular Screening Center, 2009).
In all, about 290,000 compounds went through this assay and about 2,700 (0.93%) were called active. Many of the other results were omitted from the sample, so actives are more common in it than they were. Unmarked numbers belong to inactive results.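 Rule for the calls: active = inhibition above the screen-wide mean plus 3 SD, computed separately per campaign (cut at about 16% in these data); inactive = the rest.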

What follows are compounds tested on Heat shock protein HSP 90 (rabbit reticulocyte lysate; luciferase refolding) (assay: HSP90 inhibitors, primary screen, cell lysate, luminescence (AID 1789;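 note: 0% = DMSO wells and 100% = 60 µM geldanamycin wells; inhibitors lower the luminescence because luciferase stays unfolded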)). Conditions: 3 h, at 5.6 µM, stronger effect = higher value.

SMILES	inhibition
COc1ccc(NC(=O)CSc2nc(C)cs2)cc1	-1.43%
Cc1cc(C)nc(/N=C2\NC(=O)CC(C(=O)O)N2c2ccc(Cl)cc2Cl)n1 (stereo not given)	3.62%
COCC(C)OC(=O)c1c(N)n(CCCN2CCOCC2)c2nc3ccccc3nc12 (stereo not given)	4.05%
COc1ccc(/C=N/OCC(=O)N(Cc2ccccc2)c2ccccc2C(=O)O)cc1	-2.76%
Oc1cccc(/C=N/Nc2ccc(Cl)nn2)c1O	5.19%
CSc1nnc2ccc(-c3ccc(C)cc3)nn12	-5.22%
COc1ccc(Cl)cc1NC(=O)c1cccc(N2C(=O)C3CC=CCC3C2=O)c1 (stereo not given)	-3.52%
Cn1c(-c2ccco2)nc2cc3ccccc3cc21	37.7% (active)
CCOC(=O)CSc1nc2ccc(C)cc2n2cnnc12	-0.11%
CCOc1ccc(OCc2ccc(C(=O)Nc3cccc(C)n3)o2)cc1	16.8% (active)
Cc1ccc(-c2nnc(-c3ccc(NC(=O)c4cccs4)cc3)o2)cc1	-1.94%
CCOC(=O)c1ccc(NC(=O)c2ccc(NC(=O)C3CCCO3)cc2)cc1 (stereo not given)	-2.21%
CCOc1ccc(N/C=C/C(=O)c2ccccc2)cc1	51% (active)
CCS(=O)(=O)N1CCCC(C(=O)NCc2ccc(C)cc2)C1 (stereo not given)	-1.37%
O=C(NCCCc1ccccc1)c1cc(COc2c(F)cccc2F)on1	-1.08%
CCCCNC(=O)Nc1c(C)cc(SC#N)cc1C	36.7% (active)
O=C(/C=C/c1cnc2ccccc2n1)NC1CCCCCC1	-4.23%
COc1ccc(CNS(=O)(=O)c2cc(-c3cc(C)no3)ccc2C(C)C)cc1	6.8%
CCOC(=O)c1nc(C)n(-c2ccc(Cl)cc2Cl)n1	17.8% (active)
NS(=O)(=O)c1cccc(NC(=O)CSc2nc3ccccc3n2-c2ccccc2)c1	2.1%
O=C(Nc1ccccc1C(=O)O)c1ccc(N2C(=O)C3CC=CCC3C2=O)cc1 (stereo not given)	19.6% (active)
CCCCNC(=S)NNC(=O)c1cc(C)on1	-1.37%
O=C(Oc1cccc(C(=S)N2CCOCC2)c1)c1cccc(Cl)c1	-2.58%
O=C(Nc1ccccc1)c1ccc2c(c1)OCCCO2	31.5% (active)

SMILES	inhibition
CC1(c2ccccc2)CC(C)(C)N(C(=O)c2cc([N+](=O)[O-])cc([N+](=O)[O-])c2)c2ccccc21 (stereo not given)	-2.72%
COc1ccccc1C(=O)Nc1cccc(C(=O)N2CCOCC2)c1	-1.04%
C/C(=N/NC(=O)c1ccc(Br)o1)c1ccc(C)o1	1.47%
CCOCCOC(=O)C1=C(C)NC(=O)NC1c1ccc2c(c1)OCO2 (stereo not given)	-3.33%
Cc1ccc(C(=O)CSc2ccccc2C(=O)O)cc1	23.8% (active)
COc1ccc(OC)c(NC(=O)c2ccc3c(c2)CCN3S(C)(=O)=O)c1	-4.49%
Cc1n[nH]c(=O)c2c1nnn2Cc1ccc(F)cc1	0.06%
C=C(C)COc1ccc(-c2ncncc2-c2ccc(OC)cc2)c(O)c1	3.58%
O=C(Nc1ccc(N2CCOCC2)cc1)c1ccc2c(c1)OCO2	4.41%
O=c1oc(-c2ccccc2NS(=O)(=O)c2ccc(Cl)cc2)nc2ccccc12	0.82%
O=C(/C=C/c1cccc([N+](=O)[O-])c1)N1CCN(Cc2ccccc2)CC1	-2.98%
Cc1nc2cc(NC(=O)NC3CC3)ccc2n1C	-3.15%
CN1CCN(S(=O)(=O)c2cccc(C(=O)O)c2)CC1	-1.11%
Cc1ccc(-n2c(SCC(=O)Nc3ncc(Cl)cc3Cl)nc3ccccc32)cc1	19.5% (active)
CC(=O)c1ccc(NC(=O)Cn2c(=O)oc3ccccc32)cc1	-5.66%
CCOC(=O)c1cnc(SC)nc1Sc1ccc(Cl)cc1Cl	-1.52%
Cc1ccc(NC(=S)N(CCCN2CCCC2)Cc2cccn2Cc2ccc(Cl)cc2)cc1	2.82%
CCOc1cccc(-n2nnnc2-c2ccc(OC)cc2)c1	1.88%
CCOc1ccc(OCc2ccc(C(=O)N(C)c3ccccc3)o2)cc1	23% (active)
COc1ccc(Cl)cc1C(=O)NCC#N	-11.2%
COc1ccccc1Cc1nc(-c2ccc(C)cc2)no1	3.61%
COc1cc(/C=C2/C(=O)NN(c3cccc(Cl)c3)C2=O)cc(Br)c1O	4.77%
Cc1cc(C)cc(NC(=O)NC2CCCCCCC2)c1	-3.82%
Cc1nc2cc(NC(=O)Nc3cccc(F)c3)ccc2n1C	42.2% (active)

SMILES	inhibition
CC(=O)N1CCN(CC(C)(C)NS(=O)(=O)c2ccc(C)cc2)CC1	-0.75%
CCOC(=O)c1sc(NC(=O)c2sc(C)nc2C)nc1C	9.21%
CC1Cn2c(nnc2-c2cccs2)S1 (stereo not given)	27.3% (active)
CS(=O)(=O)c1sc2nc(-c3ccccc3)cc(-c3ccccc3)c2c1N	0.41%
CCN(CC)CCN1C(=O)C(=O)/C(=C(/O)c2cnn(-c3ccccc3)c2C)C1c1cccs1 (stereo not given)	33.3% (active)
COc1cc(NC(=O)CSc2ccc(-c3cccnc3)nn2)cc(OC)c1	-0.99%
Cn1c(=O)c2c(nc(CN3CCOCC3)n2Cc2ccccc2)n(C)c1=O	8.36%
CCOc1ccc(-n2c(SCC(N)=O)nnc2-c2ccco2)cc1	7.02%
O=C(c1ccccc1)N1CCN(C(=O)N2CCCCC2)CC1	-0.28%
O=C(C1CCCN(S(=O)(=O)c2ccc([N+](=O)[O-])cc2)C1)N1CCCCC1 (stereo not given)	6.54%
COc1cccc(CNS(=O)(=O)c2ccc3c(c2)CC(C)N3C(C)=O)c1 (stereo not given)	-0.03%
O=C(CCc1nc2ccccc2c(=O)[nH]1)OCC(=O)c1cccc(Cl)c1	-0.45%
COc1ccccc1CNC(=O)[C@@H]1CCCN1C(=O)[C@@H]1Cc2ccccc2CN1C(=O)OC(C)(C)C	0.82%
Cc1nc2ccc(C(=O)N(C)CC3CCCN(CCc4ccc(Cl)cc4)C3)cc2[nH]1 (stereo not given)	-8.86%
COc1ccc(C)cc1NC(=O)CNCc1cccs1	9.78%
COc1ccc(C(=O)NCCn2nc(C)cc2C)cc1OC1CCN(C(C)=O)CC1	0.85%
COc1ccc(C(=O)Nc2ccccc2C(=O)N/N=C/c2ccccc2OC)cc1	50.3% (active)
O=C(CN(C(=O)c1nsc(Cl)c1Cl)c1cccc(F)c1)NC1CCCC1	-2.72%
Cc1ccc(S(=O)(=O)c2c(N)n(C)c3nc4ccccc4nc23)cc1	-1.87%
Cc1ccccc1C1CC(c2cccs2)=NN1S(C)(=O)=O (stereo not given)	-0.31%
Cc1ccc2c(C)c(C(=O)N(C)CCC3CCCCO3)oc2c1C (stereo not given)	-5.53%
C=CCNc1ncnc2ccc(Br)cc12	-3.86%
NC(=O)Cc1ccc2c(c1)[nH]c1ccccc12	5.37%
Cc1ccc(-c2csc(NNC(=O)c3ccccc3)n2)cc1	0.18%

SMILES	inhibition
Cc1nc2ccc(C(=O)O)cc2[nH]1	31.3% (active)
C=CCN(C(=O)Nc1ccc2c(c1)nc(C)n2C)c1ccccc1	2.61%
O=S(=O)(Nc1ccccc1Cl)c1cccc2nsnc12	-0.91%
C=Cn1cc[n+](CC(=O)c2ccc(OC)c(OC)c2)c1	9.58%
O=C1CCC(C(=O)N2CCC(O)(c3ccccc3)CC2)CN1CCc1ccccc1 (stereo not given)	-4.78%
CCn1cc(CN2CCC(C(=O)Nc3cccc(-c4cccc(Cl)c4)c3)CC2)cn1	7.07%
NC(=O)Cc1ccc2sc(-c3ccccc3)nc2c1	16.4% (active)
COc1ccc(CNC(=O)c2ccc3oc(C(C)C)nc3c2)cc1	-4.27%
O=c1oc2ccccc2cc1-c1cn(-c2ccccc2)c(=S)[nH]1	65.7% (active)
COc1cc(CNC2CCCCC2)c(Br)cc1OC1CCCC1	35.2% (active)
COc1cccc(/C=C2\C=C(c3ccc(C)cc3)OC2=O)c1OC(C)=O	-2.84%
COc1cc(C2C(C(=O)OCCC#N)=C(C)NC3=C2S(=O)(=O)c2ccccc23)cc(OC)c1OC (stereo not given)	3.37%
O=C(C1CCC(=O)N(C2CC2)C1)N1CCN(c2ccc(Cl)cc2)CC1 (stereo not given)	0.69%
CCn1ccnc1CN(C)C(=O)c1ccc2nc(Cc3ccc(OC)cc3)oc2c1	-0.73%
c1c2c(cc3sc(N4CCCCC4)nc13)OCCO2	56.8% (active)
Cc1ccc(C(=O)NN(CCC#N)C2=NS(=O)(=O)c3ccccc32)cc1	-2.85%
O=C(/C=C/c1ccc2c(c1)OCO2)NCc1cn2cc(Cl)ccc2n1	-0.84%
Cc1cccc(N(C)C(=O)CN2C(=O)COc3ccc(S(=O)(=O)N4CCCCCC4)cc32)c1	2.46%
COC(=O)c1ccc(Nc2ncnc3sccc23)cc1	-0.64%
CC(C)c1ccc(C(=O)OC2CCOC2=O)cc1 (stereo not given)	3.27%
COc1ccc(-c2nc3cc([N+](=O)[O-])ccc3o2)cc1OC	1.87%
C[n+]1cc(-c2ccccc2)oc1-c1ccccc1	0.81%
O=C(CC(n1cncn1)C(Cl)(Cl)Cl)c1ccc([N+](=O)[O-])cc1 (stereo not given)	-0.82%
